Data: PubChem BioAssay AID1159580 (chemical genetic matrix, 2015)
Values joined by “and” are separate entries in the source; they are usually repeats but may differ in a detail not shown here. Equal entries are not always repeated. Hit rate of the full screen: of about 5,500 compounds, about 2,000 (36%) were called active. Not shown: some 18% with an inconclusive outcome. Rule as the data show it: active = normalized growth mostly below about 0.91 (no sharp cut-off); inconclusive = no clear call, values can overlap the other calls; inactive = mostly above about 0.92. The list shows a part of the results.

Assay: chemical genetic growth profiling, strain panel (AID 1159580);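 also: tested at 20 µM; growth read once vehicle control cultures reached saturation at 30 °C; 1 = growth at the plate median or of vehicle wells; lower values mean less growth of the strain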
Details: S. cerevisiae deletion strains, growth OD

Measured: normalized growth

S=C=NCc1ccccc1
active: locus YAL013W, strain DEP1, stronger effect = lower value 0.0579 | locus YAL021C, strain ccr4, stronger effect = lower value 0.661 | locus YAL026C, strain drs2, stronger effect = lower value 0.0761 | locus YAL030W, strain snc1, stronger effect = lower value 0.0648 | locus YBL061C, strain skt5, stronger effect = lower value 0.079 | locus YBR009C, strain hhf1, stronger effect = lower value 0.0753 | locus YBR021W, strain FUR4, stronger effect = lower value 0.17 | locus YBR023C, strain chs3, stronger effect = lower value 0.0813 | locus YBR171W, strain sec66, stronger effect = lower value 0.117 | locus YBR229C, strain ROT2, stronger effect = lower value 0.0461 | locus YBR231C, strain swc5, stronger effect = lower value 0.0718 | locus YBR279W, strain paf1, stronger effect = lower value 0.0918 | locus YCL011C, strain gbp2, stronger effect = lower value 0.0749 | locus YCL016C, strain dcc1, stronger effect = lower value 0.0958 | locus YCL029C, strain bik1, stronger effect = lower value 0.0592 | locus YCL061C, strain MRC1, stronger effect = lower value 0.0833 | locus YCL069W, strain vba3, stronger effect = lower value 0.0787 | locus YCR088W, strain abp1, stronger effect = lower value 0.069 | locus YDL005C, strain med2, stronger effect = lower value 0.583 | locus YDL035C, strain GPR1, stronger effect = lower value 0.0548 | locus YDL040C, strain nat1, stronger effect = lower value 0.139 | locus YDL074C, strain BRE1, stronger effect = lower value 0.0981 | locus YDL101C, strain DUN1, stronger effect = lower value 0.0649 | locus YDL134C, strain PPH21, stronger effect = lower value 0.0517 | locus YDL185W, strain tfp1, stronger effect = lower value 0.0574 | locus YDL192W, strain arf1, stronger effect = lower value 0.0627 | locus YDR001C, strain nth1, stronger effect = lower value 0.07 | locus YDR069C, strain doa4, stronger effect = lower value 0.143 | locus YDR101C, strain arx1, stronger effect = lower value 0.0574 | locus YDR137W, strain rgp1, stronger effect = lower value 0.616 | locus YDR150W, strain NUM1, stronger effect = lower value 0.0586 | locus YDR159W, strain sac3, stronger effect = lower value 0.275 | locus YDR162C, strain NBP2, stronger effect = lower value 0.0541 | locus YDR195W, strain ref2 0.187 | locus YDR297W, strain sur2, stronger effect = lower value 0.068 | locus YDR318W, strain mcm21, stronger effect = lower value 0.0636 | locus YDR334W, strain swr1, stronger effect = lower value 0.0851 | locus YDR335W, strain msn5, stronger effect = lower value 0.0739 | locus YDR388W, stronger effect = lower value 0.061 | locus YDR392W, strain spt3, stronger effect = lower value 0.112 | locus YDR502C, strain sam2, stronger effect = lower value 0.0605 | locus YEL003W, strain gim4, stronger effect = lower value 0.0605 | locus YEL037C, strain rad23, stronger effect = lower value 0.178 | locus YEL061C, strain CIN8 (second series), stronger effect = lower value 0.0786 | locus YEL061C, strain CIN8, stronger effect = lower value 0.05 | locus YER015W, strain faa2, stronger effect = lower value 0.0762 | locus YER016W, strain bim1, stronger effect = lower value 0.081 | locus YER110C, stronger effect = lower value 0.0778 | locus YER111C, strain swi4, stronger effect = lower value 0.0829 | locus YER155C, strain BEM2 (second series), stronger effect = lower value 0.0957 | locus YER155C, strain BEM2, stronger effect = lower value 0.0627 | locus YER167W, strain BCK2, stronger effect = lower value 0.0526 | locus YFR010W, strain ubp6, stronger effect = lower value 0.136 | locus YGL078C, strain dbp3, stronger effect = lower value 0.0565 | locus YGL086W, strain mad1, stronger effect = lower value 0.0589 | locus YGL167C, strain pmr1, stronger effect = lower value 0.393 | locus YGL173C, strain kem1, stronger effect = lower value 0.214 | locus YGL227W, strain vid30, stronger effect = lower value 0.072 | locus YGL240W, strain doc1, stronger effect = lower value 0.203 | locus YGL248W, strain PDE1, stronger effect = lower value 0.0468 | locus YGL253W, strain hxk2, stronger effect = lower value 0.0793 | locus YGR078C, strain PAC10, stronger effect = lower value 0.0557 | locus YGR135W, strain pre9, stronger effect = lower value 0.066 | locus YGR229C, strain SMI1, stronger effect = lower value 0.0658 | locus YGR252W, strain gcn5, stronger effect = lower value 0.176 | locus YHR013C, strain ard1, stronger effect = lower value 0.175 | locus YHR027C, strain rpn1, stronger effect = lower value 0.103 | locus YHR030C, strain SLT2, stronger effect = lower value 0.0491 and 0.174 | locus YHR079C, strain IRE1 (second series), stronger effect = lower value 0.0547 | locus YHR079C, strain IRE1, stronger effect = lower value 0.181 | locus YHR094C, strain hxt1, stronger effect = lower value 0.0577 | locus YHR129C, strain ARP1, stronger effect = lower value 0.0553 | locus YHR142W, strain chs7, stronger effect = lower value 0.0817 | locus YHR200W, strain rpn10, stronger effect = lower value 0.0598 | locus YIL066C, strain RNR3, stronger effect = lower value 0.0519 | locus YIL073C, strain SPO22, stronger effect = lower value 0.132 | locus YIL125W, strain kgd1, stronger effect = lower value 0.0561 | locus YIR030C, strain dcg1, stronger effect = lower value 0.0588 | locus YJL092W, strain hpr5, stronger effect = lower value 0.08 | locus YJL095W, strain BCK1 (second series), stronger effect = lower value 0.0601 | locus YJL095W, strain BCK1, stronger effect = lower value 0.0573 and 0.268 | locus YJL115W, strain asf1, stronger effect = lower value 0.123 | locus YJL129C, strain trk1, stronger effect = lower value 0.257 | locus YJL134W, strain LCB3, stronger effect = lower value 0.0484 | locus YJL154C, strain vps35, stronger effect = lower value 0.165 | locus YJL164C, strain tpk1, stronger effect = lower value 0.0744 | locus YJL166W, strain qcr8, stronger effect = lower value 0.0848 | locus YJL168C, strain set2, stronger effect = lower value 0.0599 | locus YJL187C, strain SWE1 (second series), stronger effect = lower value 0.0487 | locus YJL187C, strain SWE1, stronger effect = lower value 0.0904 | locus YJR043C, strain POL32, stronger effect = lower value 0.0693 | locus YJR066W, strain TOR1, stronger effect = lower value 0.735
